# Laboratory results: PubChem BioAssay AID1347416 (National Center for Advancing Translational Sciences (NCATS), 2020)
# Among all 4,100 compounds or so, about 1,600 (39%) were called active. About 25% were inconclusive and are not listed. Calls follow the shape of the dose curve; as a rule, active = well fitted inhibition curve with a large enough effect; inconclusive = small, poorly fitted or top-dose-only effect; inactive = no such curve, though single readings can be large or run the other way. The list shows a part of the results. Entries that show only a call come without a potency.
# Assay: qHTS Validation assay for Inhibitors of Plasmodium falciparum Dd2 growth in vitro; also: nearly all actives have a fitted effect of over 70% in size
# Settings: P. falciparum Dd2 in RBCs, SYBR Green growth, 72 h; series mostly up to 28.7 µM
# Summary of the method: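 P. falciparum Dd2-infected red blood cells (2.5% hematocrit, 0.3% parasitemia) grown 72 h at 37 °C under 5% O2 with compounds in a titration, 29 uM to 0.5 nM final. Growth read as SYBR Green-1 fluorescence after ~16 h lysis; artesunate 300 nM as positive control.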
# Potency is read from the fitted curve at half-maximal effect.
row,Structure (SMILES),Potency
1,Cn1nccc1C(=O)N1CCC2(CC1)NCCc1c2[nH]c2ccccc12,inactive
2,CCOC(=O)c1sc(NC(=O)C2c3ccccc3Oc3ccccc32)c(C(=O)OCC)c1C,2.66 µM (active)
3,O=C(c1ccsc1)N1CCN(c2nnc3ccc(C(F)(F)F)cn23)CC1,inactive
4,Cc1cc(Nc2cccc(F)c2)nc(NCc2ccccc2)n1,8.41 µM (active)
5,O=C(O)C[C@@H]1CCN(C(=O)C2CCCCC2)C[C@@H]1CCN1CCOCC1,inactive
6,O=S(=O)(c1ccc(Cl)cc1)N1CCN(Cc2ccc(O)c3ncccc23)CC1,13.3 µM (active)
7,Cc1ccc(-c2nc(CN3CCCC3=O)no2)cc1,inactive
8,CCc1cc(C(=O)c2ccccc2)c(N)s1,inactive
9,CS(=O)(=O)N(C1CC1)C1CCOC2(CCN(C(=O)C3(c4ccccc4)CC3)CC2)C1 (stereo not given),inactive
10,CCc1ccc(NC(=O)C2CCN(C(=O)c3nnn4cc(C)[nH]c(=O)c34)CC2)cc1,inactive
11,CC1CC(C)CN(C(=O)c2ccc3ccccc3c2)C1 (stereo not given),2.37 µM (active)
12,Cc1nc2sc(C(c3ccco3)N3CCN(C(c4ccccc4)c4ccccc4)CC3)c(O)n2n1 (stereo not given),5.96 µM (active)
13,CC(C)c1cc(C(=O)Nc2cc(Cl)ccc2O)no1,6.68 µM (active)
14,CCc1ccccc1NC(=O)c1cn(C)c(=O)c2ccccc12,inactive
15,COc1ccc(-c2cc3c(=O)n(CCNC(=O)c4ccc(C)c(F)c4)ccn3n2)cc1,inactive
16,Cc1ccc(C)c(N2CCN(CCCNC(=O)c3cnn(-c4ccc(F)cc4)c3C3CCN(C(=O)OC(C)(C)C)CC3)CC2)c1,2.66 µM (active)
17,O=C(c1nnc(CN2CCC(F)(F)CC2)n1-c1cccnc1)N1CCC[C@@H]1C(c1ccccc1)c1ccccc1,15 µM (active)
18,O=C(c1cccc(O)c1)N1CC=C(c2cnc3cnc(-c4ccccc4)cn23)CC1,9.68 µM (active)
19,c1ccc(-c2nc(-c3ccncc3)no2)c(OC2CCN(C3CCCC3)C2)c1 (stereo not given),15 µM (active)
20,CC(C)(C)OC(=O)N1CCC(c2c(C(=O)NCCN3CCc4ccccc4C3)cnn2-c2ccc(F)cc2F)CC1,5.31 µM (active)
21,O=C(O)Cc1sc(Nc2ccccc2Cl)nc1-c1ccccc1,inactive
22,CC(C)(C)OC(=O)N1CCC(c2c(C(=O)NCCN3CCC(Cc4ccccc4)CC3)cnn2-c2ccc(F)cc2)CC1,5.31 µM (active)
23,O=C(NC[C@H]1OC[C@@H](NCc2ccccc2F)[C@@H]1O)Nc1ccccc1,inactive
24,CCN(CC)c1ccc(C(=O)NCc2nnc3c(-c4nc(C(C)C)no4)cccn23)cc1,inactive
25,CN(C)C(=O)N1CCCC(C(=O)NCc2nc(C3CCCCC3)no2)C1 (stereo not given),inactive
